# Screens deposited in PubChem BioAssay by National Center for Advancing Translational Sciences (NCATS).
# BCR signal inh: inhibitors of chronic active B-cell receptor signaling | ABC-DLBCL IkBa-CBG/CBR reporter, luminescence ratio, 4 h | Potency, µM (highest dose often 46.1 µM), without a hit: at the top dose activity change, negative = inhibition, most hits filed as inhibitors | 340,000 compounds, 0.05% hits; active = well fitted inhibition curve with a large enough effect in the signal ratio, with a control signal flat, not every such curve was filed as active; inconclusive = small, poorly fitted or top-dose-only effect, or effect the other way, or a change in a side signal; the % refers to the signal ratio;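 note: plate controls were basal doxycycline-induced cells for no effect and cells given 10 µM MG132 for full effect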
#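 Compounds up to 46 uM were incubated four hours with TMD8 cells whose green CBG68 luciferase is fused to IkappaBalpha; red CBR luminescence normalised the signal, and concentration-effect curves were fitted to fusion, red and ratio data.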
# Rango dissoc inh: prevents RanGTP from dissociating the Rango-importin beta complex | Biochemical FRET Rango-importin beta, RanGTP-induced dissociation | Potency, µM (series often up to 46.1 µM), without a hit: at the highest dose activity change, negative = inhibition | 340,000 compounds, 0.071% hits; note: % of control where 0% means no effect; nearly all actives have a fitted effect of over 45% in size
#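 Recombinant Rango FRET biosensor (EYFP–snurportin 1 IBB–cerulean CFP10) at 0.1 uM premixed with 0.25 uM importin beta in PBS, 1 mM DTT, 0.02% Tween-20, 0.1% BSA. Compound added 5 min; RanGTP-RCC1 (0.6 uM Ran, 2 mM GTP, 0.2 uM RCC1) then triggers release, read at 45 min.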
# KinaseGlo FLuc: counter-screen: inhibitors of Kinase-Glo firefly luciferase. Potency, µM (top dose mostly 38.3 µM), for inactives: top-dose activity change, negative = inhibition, usual class: inhibitors. Kinase-Glo luciferase, ATP luminescence, 8 min. Q27757. 200,000 compounds, 0.28% hits; active = well fitted curve in the direction sought with a large enough effect; inconclusive = small, poorly fitted or top-dose-only effect, or another doubt; inactive = no such curve, though single readings can be large; an effect the other way counts as inactive or inconclusive; note: % is set by controls: 0 for no effect and ±100 for the full control effect; nearly all actives have a fitted effect of over 60% in size
#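 Light output from Kinase-Glo luciferase with luciferin and 10 uM ATP in 50 mM imidazole pH 7.2, KCl, MgCl2, Tween 20, BSA; compound pin-delivered, 8-min ambient incubation, then luminescence read.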
# Lamin A splicing: changes lamin A minigene splicing in HeLa cells. HeLa LMNA splicing GFP/RFP minigene ratio, 48 h. Potency, µM (series often up to 46.1 µM), for inactives: at the top dose ratio change, negative = inhibition, usual class: inhibitors. 200,000 compounds, 0.01% hits. AID 1487; active = well fitted inhibition curve with a large enough effect in the signal ratio, with a control signal flat, not every such curve was filed as active; inconclusive = small, poorly fitted or top-dose-only effect, or effect the other way, or a change in a side signal; the % refers to the signal ratio; note: % is set by controls: 0 for no effect and ±100 for the full control effect
#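 Read-out is the ratio of GFP to DsRed2 object intensity, acquired by 488 nm laser-scanning cytometry on HeLa lamin A-EGFP minigene reporter cells. Compound incubation 48 hrs at 37 °C in Opti-MEM with 2% FBS; DMSO 0.5% final.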
# Tb PFK inh-1: inhibitors of T. brucei phosphofructokinase. O15648. Potency, µM (doses to about 57.5 µM), for inactives: at the highest dose activity, negative = inhibition, actives largely listed as inhibitors. 330,000 compounds, 0.17% hits. T. brucei PFK, ADP-Glo luminescence; active = well fitted curve in the direction sought with a large enough effect; inconclusive = small, poorly fitted or top-dose-only effect, or another doubt; inactive = no such curve, though single readings can be large; an effect the other way counts as inactive or inconclusive;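 note: 0% = uninhibited 1x PFK enzyme wells and -100% = no-enzyme wells; nearly all actives have a fitted effect of over 60% in size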
#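 ADP-Glo luminescence quantified ADP after 45 min at room temperature, with 1.25 nM T. brucei PFK, 0.1 mM ATP and 0.5 mM fructose-6-phosphate in pH 8.0 TEA buffer. qHTS titrations up to 57 µM; curves classified by quality.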
# Rango complex inh: inhibitors of Rango-importin beta complex formation; Rango CFP/YFP FRET sensor + importin beta, 45 min; Potency, µM (top dose mostly 92.2 µM), inactives show at the highest dose inhibition of complex formation; AID 540263; 340,000 compounds, 0.031% hits;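 note: 0% = DMSO wells and 100% = buffer wells lacking importin beta; nearly all actives have a fitted effect of over 15% in size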
# Target sequence (Q14974 whole entry, looked up): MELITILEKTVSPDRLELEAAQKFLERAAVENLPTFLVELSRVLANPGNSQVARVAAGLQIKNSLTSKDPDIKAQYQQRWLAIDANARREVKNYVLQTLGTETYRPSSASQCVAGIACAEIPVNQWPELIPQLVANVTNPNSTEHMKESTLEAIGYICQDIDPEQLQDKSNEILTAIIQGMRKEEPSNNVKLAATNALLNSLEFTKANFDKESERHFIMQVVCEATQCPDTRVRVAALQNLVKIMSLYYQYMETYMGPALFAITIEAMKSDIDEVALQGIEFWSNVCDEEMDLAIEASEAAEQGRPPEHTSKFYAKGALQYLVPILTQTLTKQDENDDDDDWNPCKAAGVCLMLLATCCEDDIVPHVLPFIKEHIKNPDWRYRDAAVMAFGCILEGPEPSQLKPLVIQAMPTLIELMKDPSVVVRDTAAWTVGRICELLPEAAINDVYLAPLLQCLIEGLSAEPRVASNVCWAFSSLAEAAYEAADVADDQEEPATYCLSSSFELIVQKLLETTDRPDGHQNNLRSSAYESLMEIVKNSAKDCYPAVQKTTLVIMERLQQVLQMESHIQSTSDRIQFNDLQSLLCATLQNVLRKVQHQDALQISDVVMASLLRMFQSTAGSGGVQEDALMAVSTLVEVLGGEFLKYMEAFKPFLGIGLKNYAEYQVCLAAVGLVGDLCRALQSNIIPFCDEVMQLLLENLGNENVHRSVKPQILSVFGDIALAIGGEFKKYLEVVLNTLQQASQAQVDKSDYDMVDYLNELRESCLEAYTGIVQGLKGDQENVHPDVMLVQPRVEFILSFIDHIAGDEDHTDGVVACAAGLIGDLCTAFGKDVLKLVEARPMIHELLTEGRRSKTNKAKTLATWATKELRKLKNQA
#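 FRET biosensor Rango (snurportin 1 IBB between N-terminal EYFP and C-terminal Cerulean), 50 nM in PBS/1 mM DTT/0.02% Tween-20/0.1% BSA, preincubated 5 min RT with compound; 0.125 microM importin beta added, 45 min RT, CFP/YFP FRET ratio read.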
# Tb PFK KinaseGlo: Tb phosphofructokinase inhibition, orthogonal luminescence. 1,100 compounds, 47% hits. AID 504636. Potency, µM (doses to about 57.5 µM), without a hit: top-dose inhibition. shares compounds with Tb PFK inh-1. Tb PFK enzyme, ATP depletion, Kinase-Glo Plus luminescence; note: nearly all actives have a fitted effect of over 60% in size
# Tb PFK inh-2: validation of T. brucei phosphofructokinase inhibitors. shares compounds with Tb PFK inh-1. purified T. brucei PFK, ADP-Glo luminescence, 45 min. Potency, µM (series often up to 57.5 µM), for inactives: top-dose activity change, negative = inhibition, most hits filed as inhibitors. 1,100 compounds, 41% hits. AID 504637; active = well fitted curve in the direction sought with a large enough effect; inconclusive = small, poorly fitted or top-dose-only effect, or another doubt; inactive = no such curve, though single readings can be large; an effect the other way counts as inactive or inconclusive;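 note: plate controls were full PFK enzyme control for no effect and no enzyme control for full effect; nearly all actives have a fitted effect of over 60% in size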
# An asterisk follows results filed as active; ? = inconclusive; · = no result given; [ ] = another dose, or the depositor's remark. Only some compounds are listed: those with a hit (about 0.44% of all), similar ones and a draw of the others. Unless noted, calls come from the whole dose curve. Potency is the fitted concentration of half-maximal effect.
SMILES,BCR signal inh,Rango dissoc inh,KinaseGlo FLuc,Lamin A splicing,Tb PFK inh-1,Rango complex inh,Tb PFK KinaseGlo,Tb PFK inh-2
CCOC(=O)c1c(-c2ccc(OC)cc2)csc1/N=C/C1=C(O)CCCC1=O,?,?,-0.1%,?,?,?,-0.1%,-2.0%
Cc1cccc(NC(=O)COc2ccc(/C=N\n3cnnc3)cc2)c1,5.3%,14.5%,-6.8%,7.8%,?,0.9%,?,-18.4%
Cc1ccc(C)c2nc3sc(C(=O)O)cc3cc12,?,-17.3%,-1.2%,?,?,0.4%,-22.8%,?
COc1ccc(CN2C(=O)c3cccnc3C2O)cc1 (centres undefined),-12.0%,-1.8%,-1.8%,9.9%,26.9µM*,4.6%,?,?
O=C(CCC(=O)N1CCN(c2cccc(Cl)c2)CC1)c1cccs1,1.1%,15.4%,·,·,?,-3.4%,?,?
O=c1cc2c(=O)oc3cc(O)c(O)oc3c2c(O)c1O,-0.6%,?,·,10.4%[46 µM],7.57µM*,?,1.2µM*,1.35µM*
Oc1ccc2c3c1O[C@H]1c4oc5ccccc5c4C[C@@]4(O)[C@@H](C2)N(CC2CC2)CC[C@]314,-0.7%,-9.4%,·,·,-1.4%,-1.4%,·,·
O=C(Nc1ccc(Cl)cc1)Nc1ccc(S(=O)(=O)Nc2ncccn2)cc1,?,-1.6%,·,·,15.1µM*,0.0%,8.49µM*,26.9µM*
O=C(Cc1cccc(C(F)(F)F)c1)Nc1ccc(S(=O)(=O)N2CCCC2)cc1,-6.8%,13.9%,·,·,?,?,?,?
Cc1ccccc1-[n+]1c(-c2ccccc2)cc(-c2ccccc2)cc1-c1ccccc1,?,-0.8%,·,·,-6.4%,-3.2%,·,·
O=C(Nc1ccc(Cc2ccncc2)cc1)c1ccc(Cl)c([N+](=O)[O-])c1,?,-4.3%,0.6%,-2.4%[0.0737 µM],21.3µM*,-1.2%,21.3µM*,?
CCN(CC)c1ccc2nc3ccccc3[n+](CC)c2c1,?,-14.2%,·,·,15.1µM*,-2.8%,-17.2%,?
COc1ccccc1NS(=O)(=O)c1cccc(-n2c(O)c(C=Nc3ccccc3C(=O)O)c3ccccc3c2=O)c1,?,?,·,·,?,?,-29.2%,?
CC(=O)N[C@@H]1c2c(ccc3ccccc23)OC[C@@H]1COC(C)=O,-4.2%,16.9%,-2.1%,19.8%[46 µM],?,0.0%,-30.3%,?
CCOc1cc(/C=N/NC(=O)c2ccc(N(C)S(=O)(=O)c3ccccc3)cc2)ccc1OC,?,3.9%,·,·,3.6%,-3.5%,·,·
CC(=O)Nc1ccc(NC(=O)Cn2nc([N+](=O)[O-])c(Br)c2C)cc1,-16.6%,0.0%,-2.4%,?,12µM*,-4.7%,19µM*,30.1µM*
O=C(CSc1ccccn1)N1CCN(c2cccc(Cl)c2)CC1,?,7.6%,-0.7%,?,?,7.1%,?,?
COc1ccc(OC)c(/C=N/NC(=O)CCc2ccc(O)c(O)c2)c1,?,12.7%,3.8%,1.5%,1.69µM*,-0.3%,?,-29.0%
CCc1nn2c(N)c(/C=C3\C=Nc4ccccc43)c(=O)nc2s1,?,?,-1.7%,?,?,?,-26.0%,?
Cc1cc(C)c2c(=O)n(CC(=O)Nc3cccc(Cl)c3C)sc2n1,-3.0%,1.5%,·,·,4.78µM*,0.9%,?,6.01µM*
O=c1c2ccccc2sn1-c1cc(S(=O)(=O)N2CCOCC2)ccc1N1CCOCC1,-20.3%,18.4%,-11.6%,?,13.5µM*,-6.6%,?,21.3µM*
COc1ccc(C(CNC(=O)Cc2ccc(Cl)c(Cl)c2)N2CCCCC2)cc1 (centres undefined),2.2%,-11.5%,·,·,-7.1%,0.2%,·,·
